Laboratory results from paper PMC9911399, “Two distinct binding modes provide the RNA-binding protein RbFox with extraordinary sequence specificity”.
Substitutions are numbered along the chain they refer to; changes in the protein carry UniProt numbers. In all, about 16,000 sequences were measured (“ka relative to ugcaugu”: median about 0.096, highest 2% from about 0.35 on). The sample as a whole holds a higher share of the highest values than the screen did.

T1: RBFOX1 RRM RbFoxmut (Fox-RRM*) (Homo sapiens, UniProt Q9NWB1 109-208, R118D;E147R;N151S;E152T)
T1 sequence: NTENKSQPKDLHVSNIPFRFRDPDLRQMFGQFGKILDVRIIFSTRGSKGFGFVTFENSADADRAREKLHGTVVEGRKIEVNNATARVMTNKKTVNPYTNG

B1: CUAUAAG (DNA:RNA)
RNA: GGGAGACCGGAAUUCAGAUUGUCCCUAUAAGUUAAAUCCCGUCGUAGCCACCA
DNA 1: CAATCTGAATTCCGGTCTCCC
DNA 2: TGGTGGCTACGACGGGATT
B2: GUCAGCC (DNA:RNA)
RNA: B1 RNA with C25G, A27C, U28A, A29G, A30C, G31C
DNA 1: CAATCTGAATTCCGGTCTCCC
DNA 2: TGGTGGCTACGACGGGATT
B3: GCACGGU (DNA:RNA)
RNA: B1 RNA with C25G, U26C, U28C, A29G, A30G, G31U
DNA 1: CAATCTGAATTCCGGTCTCCC
DNA 2: TGGTGGCTACGACGGGATT
B4: CUAAUAG (DNA:RNA)
RNA: B1 RNA with U28A, A29U
DNA 1: CAATCTGAATTCCGGTCTCCC
DNA 2: TGGTGGCTACGACGGGATT
B5: UCCGCGC (DNA:RNA)
RNA: GGGAGACCGGAAUUCAGAUUGUCCUCCGCGCUUAAAUCCCGUCGUAGCCACCA
DNA 1: CAATCTGAATTCCGGTCTCCC
DNA 2: TGGTGGCTACGACGGGATT
B6: CAGAAUG (DNA:RNA)
RNA: B1 RNA with U26A, A27G, U28A, A30U
DNA 1: CAATCTGAATTCCGGTCTCCC
DNA 2: TGGTGGCTACGACGGGATT
B7: CAGAUUG (DNA:RNA)
RNA: B1 RNA with U26A, A27G, U28A, A29U, A30U
DNA 1: CAATCTGAATTCCGGTCTCCC
DNA 2: TGGTGGCTACGACGGGATT
B8: UAGAUUG (DNA:RNA)
RNA: B1 RNA with C25U, U26A, A27G, U28A, A29U, A30U
DNA 1: CAATCTGAATTCCGGTCTCCC
DNA 2: TGGTGGCTACGACGGGATT
B9: UAGAAUG (DNA:RNA)
RNA: B1 RNA with C25U, U26A, A27G, U28A, A30U
DNA 1: CAATCTGAATTCCGGTCTCCC
DNA 2: TGGTGGCTACGACGGGATT
B10: UAGAAUC (DNA:RNA)
RNA: B5 RNA with C26A, C27G, G28A, C29A, G30U
DNA 1: CAATCTGAATTCCGGTCTCCC
DNA 2: TGGTGGCTACGACGGGATT
B11: CCCAGAA (DNA:RNA)
RNA: B1 RNA with U26C, A27C, U28A, A29G, G31A
DNA 1: CAATCTGAATTCCGGTCTCCC
DNA 2: TGGTGGCTACGACGGGATT
B12: GAGCACA (DNA:RNA)
RNA: B1 RNA with C25G, U26A, A27G, U28C, A30C, G31A
DNA 1: CAATCTGAATTCCGGTCTCCC
DNA 2: TGGTGGCTACGACGGGATT
B13: UGGCUAC (DNA:RNA)
RNA: B5 RNA with C26G, C27G, G28C, C29U, G30A
DNA 1: CAATCTGAATTCCGGTCTCCC
DNA 2: TGGTGGCTACGACGGGATT
B14: UGGCCCU (DNA:RNA)
RNA: B5 RNA with C26G, C27G, G28C, G30C, C31U
DNA 1: CAATCTGAATTCCGGTCTCCC
DNA 2: TGGTGGCTACGACGGGATT
B15: AGUCUUG (DNA:RNA)
RNA: B1 RNA with C25A, U26G, A27U, U28C, A29U, A30U
DNA 1: CAATCTGAATTCCGGTCTCCC
DNA 2: TGGTGGCTACGACGGGATT
B16: GUCGGUC (DNA:RNA)
RNA: B5 RNA with U25G, C26U, C29G, G30U
DNA 1: CAATCTGAATTCCGGTCTCCC
DNA 2: TGGTGGCTACGACGGGATT
B17: GUCUUGG (DNA:RNA)
RNA: B1 RNA with C25G, A27C, A29U, A30G
DNA 1: CAATCTGAATTCCGGTCTCCC
DNA 2: TGGTGGCTACGACGGGATT
B18: CACCGUC (DNA:RNA)
RNA: B5 RNA with U25C, C26A, G28C, C29G, G30U
DNA 1: CAATCTGAATTCCGGTCTCCC
DNA 2: TGGTGGCTACGACGGGATT
B19: GUUGGUC (DNA:RNA)
RNA: B5 RNA with U25G, C26U, C27U, C29G, G30U
DNA 1: CAATCTGAATTCCGGTCTCCC
DNA 2: TGGTGGCTACGACGGGATT
B20: ACCAGUC (DNA:RNA)
RNA: B5 RNA with U25A, G28A, C29G, G30U
DNA 1: CAATCTGAATTCCGGTCTCCC
DNA 2: TGGTGGCTACGACGGGATT
B21: GGUCGUC (DNA:RNA)
RNA: B5 RNA with U25G, C26G, C27U, G28C, C29G, G30U
DNA 1: CAATCTGAATTCCGGTCTCCC
DNA 2: TGGTGGCTACGACGGGATT
B22: AGUCGUC (DNA:RNA)
RNA: B5 RNA with U25A, C26G, C27U, G28C, C29G, G30U
DNA 1: CAATCTGAATTCCGGTCTCCC
DNA 2: TGGTGGCTACGACGGGATT
B23: GGUCUUG (DNA:RNA)
RNA: B1 RNA with C25G, U26G, A27U, U28C, A29U, A30U
DNA 1: CAATCTGAATTCCGGTCTCCC
DNA 2: TGGTGGCTACGACGGGATT
B24: CGUCGUC (DNA:RNA)
RNA: B1 RNA with U26G, A27U, U28C, A29G, A30U, G31C
DNA 1: CAATCTGAATTCCGGTCTCCC
DNA 2: TGGTGGCTACGACGGGATT
B25: CGUCUUG (DNA:RNA)
RNA: B1 RNA with U26G, A27U, U28C, A29U, A30U
DNA 1: CAATCTGAATTCCGGTCTCCC
DNA 2: TGGTGGCTACGACGGGATT
B26: GGAUUGG (DNA:RNA)
RNA: B1 RNA with C25G, U26G, A29U, A30G
DNA 1: CAATCTGAATTCCGGTCTCCC
DNA 2: TGGTGGCTACGACGGGATT
B27: AGAGUGG (DNA:RNA)
RNA: B1 RNA with C25A, U26G, U28G, A29U, A30G
DNA 1: CAATCTGAATTCCGGTCTCCC
DNA 2: TGGTGGCTACGACGGGATT
B28: UCUGGAG (DNA:RNA)
RNA: B5 RNA with C27U, C29G, G30A, C31G
DNA 1: CAATCTGAATTCCGGTCTCCC
DNA 2: TGGTGGCTACGACGGGATT
B29: AUGUAGG (DNA:RNA)
RNA: B1 RNA with C25A, A27G, A30G
DNA 1: CAATCTGAATTCCGGTCTCCC
DNA 2: TGGTGGCTACGACGGGATT
B30: AUCUCCA (DNA:RNA)
RNA: B1 RNA with C25A, A27C, A29C, A30C, G31A
DNA 1: CAATCTGAATTCCGGTCTCCC
DNA 2: TGGTGGCTACGACGGGATT
B31: GAUAAGU (DNA:RNA)
RNA: B1 RNA with C25G, U26A, A27U, U28A, A30G, G31U
DNA 1: CAATCTGAATTCCGGTCTCCC
DNA 2: TGGTGGCTACGACGGGATT

target: T1, RBFOX1 RRM RbFoxmut (Fox-RRM*); assay: EMSA; HiTS-Eq, 1 nM pool, 10 min; buffer printed only for the single-RNA assays: 10 mM Tris pH 7.5, 150 mM NaCl, 3.4 mM EDTA, 0.001% NP-40, 30 C; conditions: tags: His6 N-terminal (pET28a); label: 5' 32P
Summary of the method: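 Relative association constants, normalised to the cognate motif, were derived by comparing read counts of each RNA species with those of the control reaction. The RNA sequenced was the free fraction, separated by 8% native PAGE after a 10 min equilibration in 50 µL of 1 nM 5′-radiolabelled RNA (7 randomized nucleotides) with increasing concentrations of purified wild-type or mutant RbFox RRM.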

Binder | binding signal
B1 | 0.0991 KA relative to UGCAUGU
B2 | 0.0902 KA relative to UGCAUGU
B3 | 0.289 KA relative to UGCAUGU
B4 | 0.0844 KA relative to UGCAUGU
B5 | 0.0955 KA relative to UGCAUGU
B6 | 1.17 KA relative to UGCAUGU
B7 | 0.225 KA relative to UGCAUGU
B8 | 0.194 KA relative to UGCAUGU
B9 | 0.953 KA relative to UGCAUGU
B10 | 0.125 KA relative to UGCAUGU
B11 | 0.0718 KA relative to UGCAUGU
B12 | 0.0821 KA relative to UGCAUGU
B13 | 0.0987 KA relative to UGCAUGU
B14 | 0.0838 KA relative to UGCAUGU
B15 | 0.459 KA relative to UGCAUGU
B16 | 0.171 KA relative to UGCAUGU

Binder | binding signal
B17 | 0.403 KA relative to UGCAUGU
B18 | 0.0639 KA relative to UGCAUGU
B19 | 0.164 KA relative to UGCAUGU
B20 | 0.063 KA relative to UGCAUGU
B21 | 0.159 KA relative to UGCAUGU
B22 | 0.117 KA relative to UGCAUGU
B23 | 0.368 KA relative to UGCAUGU
B24 | 0.186 KA relative to UGCAUGU
B25 | 0.615 KA relative to UGCAUGU
B26 | 0.219 KA relative to UGCAUGU
B27 | 0.107 KA relative to UGCAUGU
B28 | 0.0838 KA relative to UGCAUGU
B29 | 0.128 KA relative to UGCAUGU
B30 | 0.0926 KA relative to UGCAUGU
B31 | 0.0905 KA relative to UGCAUGU
